These results are taken from the antibiotic and cytotoxicity screens of Wong et al. (2023).

About 3,300 (8.5%) of roughly 39,000 compounds were called active. What follows is part of a selection rich in actives, with near analogues and random picks from the rest.

The subject of this experiment is HepG2. Description: cytotoxicity call (relative viability < 0.9). The following applies: 10 µM.
`O=C(C[C@H]1C[C@H]2c3cc(NS(=O)(=O)c4ccc(F)cc4)ccc3O[C@H]2[C@@H](CO)O1)NCc1ccc(Oc2ccccc2)cc1`: the cytotoxicity call was “inactive”.

In the case of `Cl.Cl.Fc1ccc(C(c2ccc(F)cc2)N2CCN(CC=Cc3ccccc3)CC2)cc1`, the cytotoxicity call was “inactive”.

As to `C[C@H]1CN([C@@H](C)CO)C(=O)c2cccc(NC(=O)CCCCCC(=O)Nc3ccccc3N)c2O[C@H]1CN(C)CC1CCCCC1`, the cytotoxicity call was “inactive”.

As for `Cc1noc(C)c1S(=O)(=O)Nc1ccc2c(c1)C(=O)N([C@@H](C)CO)C[C@@H](C)[C@H](CN(C)Cc1ccc(C(F)(F)F)cc1)OCCCC[C@@H](C)O2`, the cytotoxicity call was “inactive”.

As to `C[C@@H]1CN([C@@H](C)CO)C(=O)c2cccc(NC(=O)Nc3ccc(C(F)(F)F)cc3)c2O[C@H]1CN(C)Cc1ccc(-c2ccccc2)cc1`, the cytotoxicity call is “inactive”.

Consider `C[C@H]1CN([C@@H](C)CO)C(=O)Cc2cc(NS(=O)(=O)c3ccc(Cl)cc3)ccc2O[C@@H]1CN(C)Cc1ccc(Oc2ccccc2)cc1`, for which the cytotoxicity call was “active”.

As to `C[C@H](CO)N1C[C@H](C)[C@@H](CN(C)S(=O)(=O)c2cn(C)cn2)Oc2ccc(NS(=O)(=O)c3cccs3)cc2CC1=O`, the cytotoxicity call was “inactive”.

For the molecule `C[C@H](CO)N1C[C@H](C)[C@H](CN(C)Cc2ccncc2)OCCCC[C@H](C)Oc2ccc(NC(=O)Nc3ccccc3)cc2C1=O`, the cytotoxicity call is “inactive”.

For the molecule `C[C@@H]1CCCCO[C@H](CN(C)Cc2ccc(C(=O)Nc3ccccc3N)cc2)[C@@H](C)CN([C@H](C)CO)C(=O)c2cc(NC(=O)c3ccccc3)ccc2O1`, the cytotoxicity call was “active”.

`C[C@H](CO)N1C[C@H](C)[C@H](CN(C)Cc2ccc(Oc3ccccc3)cc2)Oc2ccc(NC(=O)Nc3ccc4c(c3)OCO4)cc2CC1=O`: the cytotoxicity call is “active”.

For the molecule `C[C@@H]1CN([C@@H](C)CO)C(=O)Cc2cc(NC(=O)CCCCCC(=O)Nc3ccccc3N)ccc2O[C@@H]1CN(C)C(=O)Nc1ccc(C(F)(F)F)cc1`, the cytotoxicity call was “inactive”.

As for `C[C@@H]1CCCCO[C@@H](CN(C)CC2CC2)[C@H](C)CN([C@@H](C)CO)C(=O)c2cc(NC(=O)Nc3ccc(C(F)(F)F)cc3)ccc2O1`, the cytotoxicity call is “inactive”.

In the case of `C[C@@H]1CN([C@H](C)CO)C(=O)c2cc(NC(=O)Cn3cnnn3)ccc2O[C@@H]1CN(C)CC1CC1`, the cytotoxicity call was “inactive”.

Regarding `CC(C)(C)C(=O)OCOP(=O)(COCCn1cnc2c(N)ncnc21)OCOC(=O)C(C)(C)C` [listing 1 of 2 here], the cytotoxicity call was “active”.

In the case of `COc1ccc(CNC(=O)C[C@@H]2C[C@@H]3c4cc(NC(=O)NC5CCCC5)ccc4O[C@@H]3[C@H](CO)O2)cc1`, the cytotoxicity call is “inactive”.

With `C[C@@H]1CCCCO[C@H](CN(C)Cc2ccccc2)[C@@H](C)CN([C@@H](C)CO)C(=O)c2cc(NC(=O)NC3CCCCC3)ccc2O1`, the cytotoxicity call is “active”.

As for `C[C@@H]1CN([C@H](C)CO)C(=O)Cc2cc(NC(=O)Nc3ccc(C(F)(F)F)cc3)ccc2O[C@@H]1CN(C)Cc1ccc(-c2ccccc2)cc1`, the cytotoxicity call is “active”.

For `O=C(C[C@H]1CC[C@@H]2[C@H](COC[C@H](O)CN2S(=O)(=O)c2cccc(Cl)c2)O1)NC1Cc2ccccc2C1`, the cytotoxicity call is “inactive”.

In the case of `Cc1ccc(S(=O)(=O)N(C)C[C@@H]2OCCCC[C@@H](C)Oc3ccc(NC(=O)Nc4ccc(F)cc4)cc3C(=O)N([C@@H](C)CO)C[C@@H]2C)cc1`, the cytotoxicity call is “inactive”.

Consider `C[C@@H]1CCCCO[C@H](CN(C)Cc2ccc3c(c2)OCO3)[C@@H](C)CN([C@@H](C)CO)C(=O)c2cc(NC(=O)CCC(F)(F)F)ccc2O1`, for which the cytotoxicity call was “inactive”.

Take `CC(C)(C)C(=O)OCOP(=O)(COCCn1cnc2c(N)ncnc21)OCOC(=O)C(C)(C)C` [listing 2 of 2 here]: the cytotoxicity call was “active”.

In the case of `COc1ccc([Si](C)(C)[C@@H]2[C@@H](CCOC(=O)NCCCCCC(=O)NO)O[C@]3(C(=O)N(Cc4ccccc4)c4ccc(I)cc43)[C@H]2C)cc1`, the cytotoxicity call was “inactive”.

In the case of `C[C@@H]1CN([C@@H](C)CO)S(=O)(=O)c2ccc(C#CC3CC3)cc2O[C@H]1CN(C)C(=O)c1cccc(F)c1`, the cytotoxicity call is “inactive”.

With `C[C@@H]1CCCCO[C@H](CN(C)CC2CCCCC2)[C@H](C)CN([C@@H](C)CO)C(=O)c2cc(NC(=O)Nc3ccccc3)ccc2O1`, the cytotoxicity call was “active”.

As to `COCCN1CCC(N(Cc2ccc(-c3ccc(C(F)(F)F)cc3)cc2)C(=O)Cn2c(SCc3cccc(F)c3F)cc(=O)c3ccccc32)CC1`, the cytotoxicity call is “active”.

With `CC(C)NC(=O)Nc1ccc2c(c1)C(=O)N([C@@H](C)CO)C[C@@H](C)[C@@H](CN(C)C(=O)Nc1cccc3ccccc13)OCCCC[C@@H](C)O2`, the cytotoxicity call was “inactive”.

Take `COc1ccc(-c2oc3cc(O[C@H]4O[C@H](CO)[C@@H](O)[C@H](O)[C@H]4O)c(OC)c(O)c3c(=O)c2OC)cc1O`: the cytotoxicity call is “inactive”.

In the case of `C[C@@H]1CN([C@H](C)CO)C(=O)c2cc(NS(=O)(=O)c3cn(C)cn3)ccc2O[C@H]1CN(C)CC1CCCCC1`, the cytotoxicity call was “inactive”.

As for `O=C(NCc1ccccc1)C1=C[C@H](c2ccc(Br)cc2)C[C@H](OCc2ccc(CO)cc2)O1`, the cytotoxicity call is “inactive”.

Take `Cc1noc(C)c1NC(=O)Nc1ccc2c(c1)CC(=O)N([C@@H](C)CO)C[C@H](C)[C@@H](CN(C)S(=O)(=O)c1c(C)noc1C)O2`: the cytotoxicity call is “inactive”.

Take `Cc1noc(C)c1S(=O)(=O)N(C)C[C@@H]1OCCCC[C@@H](C)Oc2ccc(NS(C)(=O)=O)cc2C(=O)N([C@H](C)CO)C[C@H]1C`: the cytotoxicity call was “inactive”.

Turning to `C[C@@H]1CCCCO[C@H](CN(C)C(=O)NC2CCCCC2)[C@H](C)CN([C@@H](C)CO)C(=O)c2cc(NS(=O)(=O)c3ccc(Cl)cc3)ccc2O1`, the cytotoxicity call is “inactive”.

Take `CC(C)NC(=O)N(C)C[C@H]1Oc2ccc(NC(=O)Cn3cnnn3)cc2C(=O)N([C@@H](C)CO)C[C@H]1C`: the cytotoxicity call is “inactive”.

Regarding `C[C@H](CO)N1C[C@H](C)[C@@H](CN(C)C(=O)Nc2ccc(F)cc2)Oc2c(NC(=O)Nc3cccc4ccccc34)cccc2C1=O`, the cytotoxicity call was “inactive”.

Turning to `C[C@H]1CCCCO[C@H](CN(C)C(=O)Nc2cccc3ccccc23)[C@@H](C)CN([C@@H](C)CO)C(=O)c2cc(NS(=O)(=O)c3cccs3)ccc2O1`, the cytotoxicity call is “active”.

In the case of `C[C@@H]1CN([C@@H](C)CO)C(=O)c2cc(C#Cc3ccncc3)cnc2O[C@H]1CN(C)S(=O)(=O)c1ccccc1F`, the cytotoxicity call was “active”.

In the case of `C[C@@H]1CN([C@H](C)CO)C(=O)Cc2cc(NC(=O)Cc3cn(C)c4ccccc34)ccc2O[C@@H]1CN(C)CC1CCCCC1`, the cytotoxicity call was “inactive”.

Regarding `O=c1[nH]c2ccccc2c2ccccc12`, the cytotoxicity call is “inactive”.

For `C[C@@H]1CCCCO[C@H](CN(C)S(C)(=O)=O)[C@H](C)CN([C@@H](C)CO)C(=O)c2cc(NC(=O)CCCN(C)C)ccc2O1`, the cytotoxicity call is “inactive”.

Take `COc1ccccc1S(=O)(=O)N[C@H]1CC[C@@H](CCNC(=O)C2CC2)O[C@H]1CO`: the cytotoxicity call was “inactive”.

With `C[C@H](CO)N1C[C@H](C)[C@H](CN(C)Cc2ccc(Oc3ccccc3)cc2)Oc2ccc(NC(=O)CCCCCC(=O)Nc3ccccc3N)cc2CC1=O`, the cytotoxicity call is “inactive”.

Turning to `Cc1noc(C)c1NC(=O)N(C)C[C@@H]1Oc2ccc(NS(=O)(=O)c3ccccc3)cc2CC(=O)N([C@H](C)CO)C[C@@H]1C`, the cytotoxicity call was “inactive”.

Take `C[C@H]1CN([C@@H](C)CO)C(=O)CCCn2nncc2CO[C@@H]1CN(C)C(=O)c1cc(-c2ccccc2)on1`: the cytotoxicity call is “inactive”.

As for `C[C@@H]1CCCCO[C@H](CN(C)C(=O)Cc2ccccc2)[C@@H](C)CN([C@@H](C)CO)C(=O)c2cc(NC(=O)c3ccccc3)ccc2O1`, the cytotoxicity call was “inactive”.

On to `C[C@@H]1CN([C@H](C)CO)C(=O)c2cc(NC(=O)Nc3ccc(C(F)(F)F)cc3)ccc2O[C@@H](C)CCCCO[C@@H]1CN(C)S(=O)(=O)c1ccc(F)cc1`, for which the cytotoxicity call was “inactive”.

As to `COc1ccc(S(=O)(=O)N(C)C[C@@H]2Oc3ccc(NS(=O)(=O)c4cccs4)cc3C(=O)N([C@H](C)CO)C[C@@H]2C)cc1`, the cytotoxicity call was “active”.

On to `C[C@H]1CCCCO[C@@H](CN(C)C(=O)CCC(F)(F)F)[C@@H](C)CN([C@@H](C)CO)C(=O)c2cc(NS(=O)(=O)c3ccc(F)cc3)ccc2O1`, for which the cytotoxicity call is “inactive”.

As to `C[C@H]1CCCCO[C@H](CN(C)Cc2ccc(C(=O)O)cc2)[C@@H](C)CN([C@@H](C)CO)C(=O)c2cc(NC(=O)Cc3ccccc3)ccc2O1`, the cytotoxicity call was “inactive”.

With `C[C@@H]1CCCCO[C@@H](CN(C)Cc2ccc(C(=O)O)cc2)[C@H](C)CN([C@H](C)CO)C(=O)c2cc(NS(=O)(=O)c3cccs3)ccc2O1`, the cytotoxicity call is “inactive”.

On to `C#CC1(O)CCC2C3CCC4=CCCCC4C3CCC21C` (stereo not given), for which the cytotoxicity call is “active”.

`N=C(N)NCCS`: the cytotoxicity call was “inactive”.

With `CC(C)=CCC1=C(O)C(=O)c2ccccc2C1=O`, the cytotoxicity call was “inactive”.

`CCOC(=O)c1nonc1N`: the cytotoxicity call was “inactive”.

On to `COc1ccc(S(=O)(=O)N2C[C@H](O)COC[C@@H]3O[C@H](CC(=O)NCCCN(C)C)CC[C@H]32)cc1`, for which the cytotoxicity call is “inactive”.

Consider `COCC(=O)N1C[C@H](C)[C@H](OC)CN(C)C(=O)c2cc(NC(=O)Nc3cccc(F)c3)ccc2OC[C@@H]1C`, for which the cytotoxicity call was “inactive”.

For `C[C@@H]1CN([C@H](C)CO)C(=O)c2cc(NC(=O)Nc3ccc4c(c3)OCO4)ccc2O[C@@H](C)CCCCO[C@@H]1CN(C)Cc1ccccc1`, the cytotoxicity call was “inactive”.

With `COc1ccc(C#Cc2ccc3c(c2)O[C@@H](CN(C)C(=O)CN2CCOCC2)[C@H](C)CN([C@@H](C)CO)S3(=O)=O)cc1`, the cytotoxicity call is “inactive”.

As for `CCCN(C)C[C@@H]1OCCCC[C@@H](C)Oc2ccc(NC(=O)C3CCCCC3)cc2C(=O)N([C@@H](C)CO)C[C@@H]1C`, the cytotoxicity call was “inactive”.

Turning to `Nc1c2c(nc3ccccc13)CCCC2`, the cytotoxicity call is “inactive”.

For the molecule `Cc1noc(C2CNC2)n1`, the cytotoxicity call was “inactive”.

For the molecule `C[C@H](CO)N1C[C@H](C)[C@H](CN(C)Cc2ccc(C(F)(F)F)cc2)Oc2c(NC(=O)Nc3ccc(F)cc3)cccc2C1=O`, the cytotoxicity call is “inactive”.

For the molecule `O=C(C[C@H]1C[C@H]2c3cc(NC(=O)Nc4ccc(C(F)(F)F)cc4)ccc3O[C@H]2[C@@H](CO)O1)NCCc1ccccc1`, the cytotoxicity call is “inactive”.

In the case of `Cc1noc(C)c1S(=O)(=O)Nc1ccc2c(c1)CC(=O)N([C@H](C)CO)C[C@H](C)[C@H](CN(C)S(=O)(=O)c1cn(C)cn1)O2`, the cytotoxicity call was “inactive”.

As for `CC(C)NC(=O)N(C)C[C@H]1OCCCC[C@@H](C)Oc2ccc(NC(=O)Nc3cccc4ccccc34)cc2C(=O)N([C@H](C)CO)C[C@@H]1C`, the cytotoxicity call is “inactive”.

On to `COCC(=O)N(C)C[C@H]1Oc2cc(C#CCC3CCCC3)ccc2S(=O)(=O)N([C@H](C)CO)C[C@H]1C`, for which the cytotoxicity call is “inactive”.

As to `C[C@@H]1CN([C@H](C)CO)C(=O)c2cc(NC(=O)CCC(F)(F)F)ccc2O[C@@H](C)CCCCO[C@@H]1CN(C)Cc1ccc(C(F)(F)F)cc1`, the cytotoxicity call was “inactive”.

`C[C@@H]1CN([C@H](C)CO)C(=O)c2cc(NC(=O)c3ccccc3)ccc2O[C@@H](C)CCCCO[C@H]1CN(C)S(=O)(=O)c1cccs1`: the cytotoxicity call was “active”.

Turning to `CN(C)CCCNC(=O)C[C@H]1CC[C@H]2[C@H](COc3ccc(NC(=O)NC4CCCC4)cc3C(=O)N2C)O1`, the cytotoxicity call is “inactive”.

Take `C[C@@H]1CN([C@@H](C)CO)C(=O)c2cc(NC(=O)Nc3ccc4c(c3)OCO4)ccc2O[C@@H](C)CCCCO[C@@H]1CN(C)Cc1ccc2c(c1)OCO2`: the cytotoxicity call is “inactive”.

On to `C[C@@H]1CCCCO[C@H](CN(C)C(=O)Nc2ccc(C(F)(F)F)cc2)[C@@H](C)CN([C@H](C)CO)C(=O)c2cc(NC(=O)CCCCCC(=O)Nc3ccccc3N)ccc2O1`, for which the cytotoxicity call is “inactive”.
